Assay outcomes as filed in PubChem BioAssay.
The list is not random: actives were taken first. Their share in the collection is about 17%.
DT40 TDP1 no CPT = qHTS for Inhibitors of human tyrosyl-DNA phosphodiesterase 1 (TDP1): qHTS in cells in absence of CPT | AID 686978, 2013 | Potency, µM (highest dose often 46.2 µM), for inactives: at the top dose activity change, negative = growth inhibition, most hits filed as inhibitors | DT40 Tdp1-/- hTDP1 cells, no CPT, ATP luminescence, 48 h | 420,000 tested, 15% active; further: on the % scale 0 is the no-effect control and ±100 the full control effect; nearly all actives have a fitted effect of over 55% in size
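Stably hTDP1-transfected Tdp1-null chicken DT40 cells were treated with library compounds minus camptothecin and grown for at least 48 hr at 37 °C, after which cellular ATP was quantified by luminescence.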
TDP1 inh = inhibitors of human tyrosyl-DNA phosphodiesterase TDP1; recombinant TDP1, AlphaScreen DNA substrate cleavage; Potency, µM (titrated, usually from 130 µM), for the others: at the highest dose activity change, negative = inhibition, hits mostly inhibitors; Q9NUW8; 350,000 tested, 0.28% active; further: on the % scale 0 is the no-effect control and ±100 the full control effect; nearly all actives have a fitted effect of over 40% in size
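Recombinant E. coli-expressed Tdp1 (1 nM) preincubated with compound 15 min at RT, then 5'-biotin/3'-phosphotyrosine-FITC DNA substrate (15 nM) added for 5 min. AlphaScreen beads (10 ug/ml) added, 10 min RT; tyrosine-FITC cleavage read as signal loss.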
TDP1 cell CPT = DT40-hTDP1 cell growth loss with CPT; chicken DT40 Tdp1-/-;hTDP1 cells + 20 nM CPT, ATP luminescence, 48 h; Potency, µM (doses to about 46.2 µM), for the others: at the top dose activity change, negative = growth inhibition, hits mostly inhibitors; 420,000 tested, 12% active; further: on the % scale 0 is the no-effect control and ±100 the full control effect; nearly all actives have a fitted effect of over 55% in size
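Chicken DT40 Tdp1-/- cells stably complemented with human TDP1 were seeded at 400 cells/well in medium containing 20 nM camptothecin, exposed to pin-transferred compounds, and grown at 37 °C for at least 48 hr. Viability was read as ATP luminescence.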
ClpP mod = qHTS Assay for Activators of ClpP. ATP-dependent Clp protease proteolytic subunit (Bacillus subtilis (strain 168)), P80244. purified B. subtilis ClpP, FRET peptide cleavage, 20 min. Potency, µM (titrated, usually from 57.5 µM), for the others: at the top dose activity change, negative = active. 340,000 tested, 1.9% active. AID 651965, 2013; active means well fitted falling curve with a large enough effect; inconclusive means small, poorly fitted or top-dose-only effect; inactive means no such curve, though single readings can be large or run the other way; further: the source files actives as falling curves though it sought activators and does not explain the sign; nearly all actives have a fitted effect of over 65% in size
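Purified B. subtilis ClpP, 10 microg/mL final in Tris/HCl pH8 with KCl, BSA, glycerol and Tween-20, cleaved an Abz/nitrotyrosine-quenched decapeptide. Fluorescence (ex 320, em 430) was read at 0 and 20 min at room temperature. Delta was normalized to 5.8 microM ADEP and DMSO/no-enzyme controls.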
* hit, by the source's call; ? = inconclusive; . = no result shown; [ ] = dose if it differs, or a comment. Unless noted, the call rests on the fitted dose curve; in most records, active means well fitted curve in the direction sought with a large enough effect; inconclusive means small, poorly fitted or top-dose-only effect, or another doubt; inactive means no such curve, though single readings can be large; an effect the other way counts as inactive or inconclusive. Potency means the concentration at half of the fitted maximal effect.

SMILES	DT40 TDP1 no CPT	TDP1 inh	TDP1 cell CPT	ClpP mod
COC(=O)c1ccc(CO/N=C/c2cccc([N+](=O)[O-])c2)cc1	-10.9%	.	4.1%	-25.5%
C#C[C@]1(O)CCC2C3CCC4=Cc5oncc5C[C@@]4(C)C3CC[C@@]21C (stereo partly drawn)	?	15.8%	?	.
CSc1ccc(-c2nc3cc(C)ccn3c2Nc2ccc(C)cc2)cc1	?	2.5%	-22.7%	?
C/C(=N\O)c1ccc(Cl)cc1Cl	-11.6%	2.9%	5.1%	-0.6%
CC1=CC(=O)C=CC1=Nc1ccc(N(C)C)cc1	0.92µM*	.	1.03µM*	0.2%
CCOC(=O)c1cnc2c(C)c(Cl)ccc2c1Nc1ccc(N2CCOCC2)cc1	?	.	?	0.8%
CCOc1ccc(N(CC(=O)Nc2cc(Cl)ccc2C)S(C)(=O)=O)cc1	23.1µM*	3.4%	?	1.1%
COc1ccccc1NCc1cccn1-c1nnc(N2CCCCCC2)s1	?	8.5%	?	0.2%
COc1ccc2c3c(c(=O)oc2c1OCC(=O)O)CCCC3	3.2%	-1.2%	8.3%	20µM*
CCCN(C(=O)Nc1cn(CC(C)C)c(=O)c2ccccc12)c1ccc(F)cc1	18.4µM*	-1.1%	7.31µM*	4.2%
Cc1cc(C(=O)N/N=C/c2c3ccccc3cc3ccccc23)n[nH]1	9.2µM*	5.6%	?	.
O=C(CN1CCN(C(=O)N2CCOCC2)CC1)Nc1cc(Cl)ccc1Cl	13µM*	6.9%	?	.
O=C(/C=C/c1ccco1)NC(=S)Nc1ccccc1	25.9µM*	.	-28.5%	1.0%
Cc1cc(C)cc(NC(=S)/C(=C(\[O-])c2ccc(Cl)s2)[n+]2cccc(C)c2)c1	20.6µM*	0.6%	18.4µM*	-2.8%
Cn1c(OCc2ccc3c(c2)OCO3)nc2c1c(=O)n(Cc1cccc(Cl)c1)c(=O)n2C	10.3µM*	.	?	-0.4%
c1ccc(Oc2c3ccccc3nc3ccccc23)cc1	20.6µM*	.	?	0.7%
CCCc1ccc(OCC(=O)Nc2sc3c(c2C(=O)OC)CCCCC3)cc1	?	1.3%[12.3 µM]	4.3%	-16.4%
COc1cc(CC(=O)OCC(=O)NCc2ccco2)cc(OC)c1OC	13.1%	.	1.6%	1.2%
COCc1ccc(C(=O)NC2CCCc3c2cnn3-c2ccc(C)c(C)c2)o1 (stereo not drawn)	?	3.8%[56.1 µM]	18.4µM*	3.6%
CCOc1ccc(-n2c(SCC(=O)N3CCCC3)nc3c([nH]c4ccccc43)c2=O)cc1	-5.3%	2.2%	-7.3%	0.8%
Brc1ccc2c(c1)C(C1=NCCN1)c1ccccc1CS2 (stereo not drawn)	5.8µM*	5.3%	7.31µM*	-1.0%
COc1ccc(NC(=O)c2c(C)nn(Cc3ccccc3)c2C)cc1S(=O)(=O)N(C)C	-18.9%	.	1.0%	.
CCCCNC(=O)O[C@@H]1C[C@H]2CCCC(=O)N3CC[C@@H](C1)[C@@H]23	-1.2%	.	8.1%	1.5%
CCOc1c2c(c(-c3ccc4c(c3)OCO4)c3cc(OC)c(OC)cc13)C(=O)OC2	0.562µM*	2.6%	0.891µM*	3.6%
O=C(Cn1c(NCCCO)nc2ccccc21)c1ccc([N+](=O)[O-])cc1	0.2%	2.5%	?	-0.7%
COc1cc(Cl)c(C)cc1NC(=O)Cn1ncc2c1-c1cc(C)ccc1OC2	?	-1.0%	?	-2.3%
O=C(Cc1ccc(OCCC2CCCCC2)cc1)NO	10µM*	.	7.08µM*	-3.9%
